Assay results taken from PubChem BioAssay (NCATS).
Records with an inconclusive call do not appear. Active and inactive are the calls of the source. Unless noted, calls come from the whole dose curve; as a rule, active = well fitted curve in either direction with a large enough effect (not every such curve was filed as active); inconclusive = small, poorly fitted or top-dose-only effect, or another doubt; inactive = flat fitted curve, though single readings scatter.

Tests used:
[1] = AP1 Signaling Pathway (AID 357); details: ME-180 AP-1-bla reporter, EGF-induced, beta-lactamase ratio, 5 h; at 17.2 µM (top of the series) unless noted;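 note: ME-180 reporter cells stimulated with EGF at its EC50 level; % is set by controls: 0 for no effect and ±100 for the full control effect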
Summary of the method: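 A ratiometric CCF4 readout (405 nm excitation; 460 and 530 nm emission) quantified AP-1-driven beta-lactamase in ME-180 cells after 5 h with compound and EC50 EGF; AC50 values were derived for activators and inhibitors.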

[2] = NFAT Signaling Pathway (AID 444); details: Jurkat NFAT-bla M1, carbachol, beta-lactamase ratio, 5 h; at 17.2 µM (top of the series) unless noted;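 note: carbachol stimulus at about its EC50 of 1 µM final; % is set by controls: 0 for no effect and ±100 for the full control effect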
Summary of the method: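 Jurkat cells with NFAT-driven β-lactamase reporter and co-expressed M1 receptor, stimulated with carbachol (final 1 uM, ~EC50), compound titration, 5 h at 37 °C. CCF4 loaded 1 h at RT; 460/530 nm ratio gave %activity and AC50.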

[3] = molecular target: Glucocorticoid receptor (Homo sapiens) (UniProt P04150); test: GR-GFP Redistribution (AID 450;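 active = compounds whose dose series gives a full or clear partial fitted curve of increased nuclear translocation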; note: potency is the fitted concentration of half-maximal effect); details: U2OS GR-GFP nuclear translocation, laser cytometry, 2 h
Sequence of Glucocorticoid receptor (Homo sapiens) (P04150 whole entry, looked up, the tested form may be a part): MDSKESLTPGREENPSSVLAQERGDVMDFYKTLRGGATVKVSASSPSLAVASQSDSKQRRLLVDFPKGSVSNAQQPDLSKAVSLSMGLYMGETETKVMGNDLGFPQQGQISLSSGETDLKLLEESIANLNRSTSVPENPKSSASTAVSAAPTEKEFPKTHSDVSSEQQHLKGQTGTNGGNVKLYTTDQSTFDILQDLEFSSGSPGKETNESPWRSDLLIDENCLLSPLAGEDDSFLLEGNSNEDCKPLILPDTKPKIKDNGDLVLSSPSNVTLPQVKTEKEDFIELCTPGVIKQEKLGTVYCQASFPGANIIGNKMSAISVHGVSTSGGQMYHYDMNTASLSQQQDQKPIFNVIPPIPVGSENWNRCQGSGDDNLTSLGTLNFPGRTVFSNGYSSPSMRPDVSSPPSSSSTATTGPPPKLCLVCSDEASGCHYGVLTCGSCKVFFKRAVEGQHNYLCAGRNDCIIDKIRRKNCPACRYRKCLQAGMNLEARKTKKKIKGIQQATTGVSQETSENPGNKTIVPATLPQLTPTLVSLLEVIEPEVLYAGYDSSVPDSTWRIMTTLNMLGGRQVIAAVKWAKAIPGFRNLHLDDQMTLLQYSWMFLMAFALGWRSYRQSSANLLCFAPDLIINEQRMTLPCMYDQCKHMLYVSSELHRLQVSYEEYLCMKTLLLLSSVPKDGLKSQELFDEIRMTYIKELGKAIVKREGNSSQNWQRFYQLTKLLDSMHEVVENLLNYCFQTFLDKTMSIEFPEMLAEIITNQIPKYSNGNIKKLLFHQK

[4] = molecular target: Glucocorticoid receptor (Homo sapiens) (UniProt P04150); test: GR-EFC Redistribution (AID 451; calls by dose curve; note: potency is the fitted concentration of half-maximal effect); details: CHO-K1 GR-EFC translocation, beta-gal luminescence, 2 h
Summary of the method: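 CHO-K1 cells expressing nuclear EA and GR-ED fragments of b-gal; compounds titrated up to 46 uM final, 2 h at 37 C. GR nuclear translocation read as complemented b-gal luminescence after 1 h RT detection.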

[5] = molecular target: Mitogen-activated protein kinase 10 (Mus musculus) (UniProt Q61831); test: JNK3 AlphaScreen Assay (AID 530);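 note: kinase came from lysate of stimulated human HepG2 cells; signal reports phosphorylation of biotinylated GST-cJun 1-79 at Ser73 with 10 µM ATP; % is set by controls: 0 for no effect and ±100 for the full control effect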
Summary of the method: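 Pre-activated (IL-1β/TNFα) JNK3 in HepG2 lysates phosphorylates biotin-GST-cJun(1-79), 10 uM ATP; anti-phospho-cJun(Ser73) AlphaScreen read at room temperature, pH 7.6 Tris buffer. Compounds pre-incubated 15 min as titrations.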

[6] = qHTS Assay for Identification of Small Molecule Antagonists for NFkB Signaling Pathway (AID 895; active = well fitted inhibition curve with a large enough effect in the signal ratio, with a control signal flat, not every such curve was filed as active; the % refers to the signal ratio; note: % is set by controls: 0 for no effect and ±100 for the full control effect)
Summary of the method: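 ME-180 NFkB-bla cells (beta-lactamase under NFkB response element), plated overnight, treated with compound then 10 pM TNF alpha (about EC50) for 5 hrs at 37 C. LiveBLAzer FRET read at 460/530 nm emission, 405 nm excitation.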

[7] = molecular target: Muscarinic acetylcholine receptor M1 (Rattus norvegicus) (UniProt P08482); test: qHTS Assay for Antagonists of Acetylcholine Muscarinic M1 Receptor: Kinetic Measurement of Intracellular Calcium Response (AID 943; active = well fitted curve in the direction sought with a large enough effect; an effect the other way counts as inactive or inconclusive; note: nearly all actives have a fitted effect of over 75% in size)
Sequence of Muscarinic acetylcholine receptor M1 (Rattus norvegicus) (P08482 whole entry, looked up): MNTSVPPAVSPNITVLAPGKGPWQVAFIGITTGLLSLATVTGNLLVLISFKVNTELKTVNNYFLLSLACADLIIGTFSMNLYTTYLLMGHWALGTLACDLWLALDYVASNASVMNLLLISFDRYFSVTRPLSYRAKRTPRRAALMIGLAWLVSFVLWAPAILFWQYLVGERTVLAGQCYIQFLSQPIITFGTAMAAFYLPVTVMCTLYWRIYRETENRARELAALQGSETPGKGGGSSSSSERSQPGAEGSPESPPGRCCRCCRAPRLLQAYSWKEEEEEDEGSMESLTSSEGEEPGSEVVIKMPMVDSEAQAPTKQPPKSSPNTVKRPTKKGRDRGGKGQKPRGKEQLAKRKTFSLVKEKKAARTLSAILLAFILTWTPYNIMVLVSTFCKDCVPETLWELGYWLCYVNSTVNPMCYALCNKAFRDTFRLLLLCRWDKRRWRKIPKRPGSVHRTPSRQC
Summary of the method: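 CHO cells expressing rat M1 receptor, Fluo-4 loaded, preincubated 10 min with compound, then stimulated with EC80 carbachol (100 nM final). Kinetic calcium fluorescence over 4 min; response taken as peak over basal signal.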

[8] = molecular target: Pyruvate kinase (Leishmania mexicana) (UniProt Q27686); test: qHTS Validation Assay for Inhibitors of Leishmania Mexicana Pyruvate Kinase (AID 945; active = well fitted curve in the direction sought with a large enough effect; an effect the other way counts as inactive or inconclusive;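 note: 0% = DMSO only neutral control wells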)
Sequence of Pyruvate kinase (Leishmania mexicana) (Q27686 2-499 E452W): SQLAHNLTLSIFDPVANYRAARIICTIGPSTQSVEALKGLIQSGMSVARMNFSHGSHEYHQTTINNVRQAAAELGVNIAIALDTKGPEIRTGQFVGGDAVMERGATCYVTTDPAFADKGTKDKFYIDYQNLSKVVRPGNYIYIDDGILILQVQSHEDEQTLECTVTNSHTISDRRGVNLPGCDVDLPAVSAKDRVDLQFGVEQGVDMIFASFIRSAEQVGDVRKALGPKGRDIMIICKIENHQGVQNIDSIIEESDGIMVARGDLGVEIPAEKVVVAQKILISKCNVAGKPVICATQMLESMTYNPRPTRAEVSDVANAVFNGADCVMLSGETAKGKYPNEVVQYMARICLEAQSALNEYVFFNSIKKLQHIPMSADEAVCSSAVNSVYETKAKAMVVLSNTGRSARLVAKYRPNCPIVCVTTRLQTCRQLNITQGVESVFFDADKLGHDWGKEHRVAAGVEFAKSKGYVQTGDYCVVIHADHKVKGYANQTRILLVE
Summary of the method: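 Substrate mix (0.5 mM PEP, 0.1 mM ADP, 7 mM MgCl2, 50 mM KCl, pH 7.2 imidazole) received compound by pin tool, then 0.2 nM LmPYK E451W. After 1 h at room temperature, PKLight was added and luminescence measured.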

[9] = molecular target: Pyruvate kinase PKM (Homo sapiens) (UniProt P14618); test: qHTS Assay for Activators of Human Muscle Pyruvate Kinase (AID 954; active = well fitted curve in the direction sought with a large enough effect, not every such curve was filed as active;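 note: 0% = uninhibited enzyme and -100% = no enzyme or full thiadiazolimine inhibition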)
Sequence of Pyruvate kinase PKM (Homo sapiens) (P14618 whole entry, looked up): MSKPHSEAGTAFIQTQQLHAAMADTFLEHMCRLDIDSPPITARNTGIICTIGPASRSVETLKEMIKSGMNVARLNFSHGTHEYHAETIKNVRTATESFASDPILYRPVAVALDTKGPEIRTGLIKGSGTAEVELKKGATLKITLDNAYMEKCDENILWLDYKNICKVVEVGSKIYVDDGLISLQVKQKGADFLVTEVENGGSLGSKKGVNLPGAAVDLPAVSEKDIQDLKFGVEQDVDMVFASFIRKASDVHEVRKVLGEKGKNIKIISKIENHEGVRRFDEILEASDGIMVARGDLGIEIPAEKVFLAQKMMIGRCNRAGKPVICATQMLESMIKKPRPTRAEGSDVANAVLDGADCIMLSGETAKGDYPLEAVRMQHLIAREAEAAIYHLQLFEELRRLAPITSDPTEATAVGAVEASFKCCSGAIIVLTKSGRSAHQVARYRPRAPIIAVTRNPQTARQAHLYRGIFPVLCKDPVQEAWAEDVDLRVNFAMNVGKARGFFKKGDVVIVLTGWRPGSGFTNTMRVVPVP
Summary of the method: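 Human PKM2 activity is measured as ATP generation, detected by luciferase-coupled luminescence. The enzyme (0.1 nM) acts on 0.5 mM PEP and 0.1 mM ADP for 1 h at ambient temperature; data are normalized to uninhibited and full-inhibition wells.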

[10] = molecular target: Alpha-galactosidase (Coffea arabica) (UniProt Q42656); test: Counterscreen for Glucocerebrosidase Inhibitors: qHTS Assay for Coffee Bean alpha-Galactosidase at pH 4.5 (AID 957; active = well fitted curve in the direction sought with a large enough effect; an effect the other way counts as inactive or inconclusive;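 note: plate controls were enzyme alone for no effect and no enzyme for full effect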)
Sequence of Alpha-galactosidase (Coffea arabica) (Q42656 whole entry, looked up): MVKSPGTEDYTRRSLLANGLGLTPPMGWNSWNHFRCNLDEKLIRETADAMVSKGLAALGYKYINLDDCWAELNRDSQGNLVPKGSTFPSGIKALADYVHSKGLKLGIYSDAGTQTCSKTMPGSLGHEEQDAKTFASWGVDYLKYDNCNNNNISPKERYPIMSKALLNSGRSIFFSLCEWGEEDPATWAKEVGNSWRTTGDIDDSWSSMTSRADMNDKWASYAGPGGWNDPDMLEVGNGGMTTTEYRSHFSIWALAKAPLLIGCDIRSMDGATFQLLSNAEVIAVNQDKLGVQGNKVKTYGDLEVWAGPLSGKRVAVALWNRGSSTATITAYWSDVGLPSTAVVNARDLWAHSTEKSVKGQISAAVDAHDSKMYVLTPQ
Summary of the method: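 Coffee bean enzyme (2 nM) with 80 uM 4-methylumbelliferyl alpha-D-galactopyranoside in 50 mM citric acid, 0.005% Tween-20, pH 4.5, 20 min at room temperature; compounds 0.7 nM–77 uM. Stopped at pH 10, fluorescence 365/440 nm; AC50 from Hill fits.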

[11] = molecular target: Alpha-galactosidase A (Homo sapiens) (UniProt P06280); test: Counterscreen for Glucocerebrosidase Inhibitors: qHTS Assay for Human alpha-Galactosidase at pH 4.5 (AID 992; active = well fitted curve in the direction sought with a large enough effect; an effect the other way counts as inactive or inconclusive; note: 0% is about no effect)
Sequence of Alpha-galactosidase A (Homo sapiens) (P06280 whole entry, looked up): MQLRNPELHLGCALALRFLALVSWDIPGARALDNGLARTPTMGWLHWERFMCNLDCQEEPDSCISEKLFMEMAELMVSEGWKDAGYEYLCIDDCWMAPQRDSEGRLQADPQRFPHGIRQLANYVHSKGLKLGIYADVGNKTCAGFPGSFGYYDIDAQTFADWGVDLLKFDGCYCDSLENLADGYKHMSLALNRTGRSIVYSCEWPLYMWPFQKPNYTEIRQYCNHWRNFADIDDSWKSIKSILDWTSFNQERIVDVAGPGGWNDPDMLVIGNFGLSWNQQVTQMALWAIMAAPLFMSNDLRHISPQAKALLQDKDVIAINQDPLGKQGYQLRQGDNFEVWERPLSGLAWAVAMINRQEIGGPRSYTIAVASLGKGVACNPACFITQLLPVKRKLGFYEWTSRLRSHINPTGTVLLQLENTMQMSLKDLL
Summary of the method: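 Quantitative HTS: compounds tested from 0.7 nM up to 77 uM against 2 nM enzyme with 80 uM 4-MU alpha-D-galactopyranoside. The 20 min room-temperature reaction is stopped with 1M NaOH/1M glycine, pH 10.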

[12] = molecular target: alpha-glucosidase (Oryza sativa, rice) (UniProt Q653V4); test: Counterscreen for Glucocerebrosidase Inhibitors: qHTS Assay for Rice alpha-Glucosidase at pH 5.0 (AID 997; active = well fitted curve in the direction sought with a large enough effect; an effect the other way counts as inactive or inconclusive;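 note: 0% = full activity with enzyme and -100% = basal without enzyme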)
Summary of the method: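 Rice alpha-glucosidase (4 nM final) with 400 uM 4-methylumbelliferyl-alpha-D-glucopyranoside in citrate buffer pH 5.0, 20 min at room temperature, stopped at pH 10; fluorescence 365/440 nm, compounds 0.7 nM–77 uM, AC50 from Hill fits.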

[13] = molecular target: Alpha-galactosidase (Coffea arabica) (UniProt Q42656); test: Counterscreen for Glucocerebrosidase Inhibitors: qHTS Assay for Coffee Bean alpha-Galactosidase at pH 5.9 (AID 998; active = well fitted curve in the direction sought with a large enough effect; an effect the other way counts as inactive or inconclusive;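 note: plate controls were uninhibited enzyme for no effect and no-enzyme basal signal for full effect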)
Summary of the method: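 Green coffee bean enzyme (2 nM) with 4-methylumbelliferyl alpha-D-galactopyranoside (80 uM) in 50 mM citric acid, 0.005% Tween-20, pH 5.9, 20 min at room temperature; compounds 0.7 nM–77 uM. Stopped at pH 10, fluorescence Ex365/Em440; Hill-fit AC50.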

[14] = Stat Signaling Pathway (AID 446)
Summary of the method: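 Reporter line: ME-180 cervical carcinoma, SIE-beta-lactamase. Treatment: compound with 40 pM IL-6, 5 hrs, 37 C, in low-serum OPTI-MEM with 10 mM HEPES pH 7.3. Detection: 460/530 nm fluorescence.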

[15] = molecular target: 3',5'-cyclic-AMP phosphodiesterase 4B (Homo sapiens) (UniProt Q07343); test: qHTS Assay for Inhibitors of PDE-IV (AID 607; active = well fitted activation curve with a large enough effect in the main read-out, with a control signal flat, not every such curve was filed as active; note: % of control where 0% means no effect)
Sequence of 3',5'-cyclic-AMP phosphodiesterase 4B (Homo sapiens) (Q07343 whole entry, looked up): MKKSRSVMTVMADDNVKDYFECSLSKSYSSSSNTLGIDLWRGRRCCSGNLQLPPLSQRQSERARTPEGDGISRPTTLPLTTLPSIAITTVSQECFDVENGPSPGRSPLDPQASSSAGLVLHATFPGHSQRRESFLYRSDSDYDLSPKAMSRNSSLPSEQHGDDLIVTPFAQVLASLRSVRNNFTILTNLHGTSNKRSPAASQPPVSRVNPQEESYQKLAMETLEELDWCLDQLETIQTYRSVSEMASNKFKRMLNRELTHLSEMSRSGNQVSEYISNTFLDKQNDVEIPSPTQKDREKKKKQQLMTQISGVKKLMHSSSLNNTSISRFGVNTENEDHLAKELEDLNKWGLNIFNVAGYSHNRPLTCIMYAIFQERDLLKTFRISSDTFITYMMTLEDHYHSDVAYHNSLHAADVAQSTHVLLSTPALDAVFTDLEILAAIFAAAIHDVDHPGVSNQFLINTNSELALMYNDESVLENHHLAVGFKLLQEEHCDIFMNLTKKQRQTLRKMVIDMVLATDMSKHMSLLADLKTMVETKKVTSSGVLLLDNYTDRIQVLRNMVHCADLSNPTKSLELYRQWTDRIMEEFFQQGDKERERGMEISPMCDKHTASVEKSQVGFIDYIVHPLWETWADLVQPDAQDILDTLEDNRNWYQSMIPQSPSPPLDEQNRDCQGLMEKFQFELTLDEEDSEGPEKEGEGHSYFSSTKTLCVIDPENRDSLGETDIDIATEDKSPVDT
Summary of the method: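 Cell-based read-out of cAMP via a modified cyclic nucleotide-gated channel and membrane potential dye (535/590 nm) in HEK293 cells expressing PDE4 endogenously. Compounds tested up to 22.9 uM final; 100 uM RO 20-1724 reference.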

[16] = molecular target: Ubiquitin carboxyl-terminal hydrolase 1 (Homo sapiens) (UniProt O94782); test: Inhibitors of USP1/UAF1: Pilot qHTS (AID 504865; active = well fitted curve in the direction sought with a large enough effect; an effect the other way counts as inactive or inconclusive;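 note: rhodamine fluorescence freed from ubiquitin-rhodamine substrate followed over time; top concentration of the series differs between compounds; % is set by controls: 0 for no effect and ±100 for the full control effect; nearly all actives have a fitted effect of over 35% in size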)
Sequence of Ubiquitin carboxyl-terminal hydrolase 1 (Homo sapiens) (O94782 whole entry, looked up): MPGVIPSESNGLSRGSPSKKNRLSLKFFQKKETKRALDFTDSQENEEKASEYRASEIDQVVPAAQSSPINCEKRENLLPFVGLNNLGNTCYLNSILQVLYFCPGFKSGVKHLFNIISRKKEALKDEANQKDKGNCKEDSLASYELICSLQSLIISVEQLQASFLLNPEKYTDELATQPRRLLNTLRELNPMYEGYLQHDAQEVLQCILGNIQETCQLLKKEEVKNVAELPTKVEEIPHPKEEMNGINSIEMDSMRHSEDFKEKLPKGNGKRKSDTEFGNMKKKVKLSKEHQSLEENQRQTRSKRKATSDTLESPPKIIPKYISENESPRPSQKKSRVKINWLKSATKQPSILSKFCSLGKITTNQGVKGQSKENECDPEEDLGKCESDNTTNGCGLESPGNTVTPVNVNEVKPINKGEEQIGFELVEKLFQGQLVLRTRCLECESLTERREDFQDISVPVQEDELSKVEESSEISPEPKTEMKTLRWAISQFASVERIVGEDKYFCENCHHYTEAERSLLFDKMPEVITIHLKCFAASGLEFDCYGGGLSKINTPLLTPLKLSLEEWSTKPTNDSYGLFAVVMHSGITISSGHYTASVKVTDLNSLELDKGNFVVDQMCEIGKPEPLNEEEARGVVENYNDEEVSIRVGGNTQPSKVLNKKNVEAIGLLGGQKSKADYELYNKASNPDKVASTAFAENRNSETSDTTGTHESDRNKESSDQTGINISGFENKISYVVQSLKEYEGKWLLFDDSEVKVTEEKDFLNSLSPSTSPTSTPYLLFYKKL
Summary of the method: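 USP1/UAF1 complex (1nM) preincubated with compound 15 min at room temperature, then Ub-Rho substrate (150nM final) added. Fluorescence read kinetically at 480/540 nm, 6 reads every 60 seconds. Buffer: 50mM HEPES pH 7.8, 0.5mM EDTA, 0.1 mg/ml BSA, 1mM TCEP, 0.01% Tween-20.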

[17] = molecular target: Guanine nucleotide-binding protein G(i) subunit alpha-1 (Homo sapiens) (UniProt P63096); test: qHTS Assay for Inhibitors of RGS12 GoLoco Motif Activity (Green Fluorophore) (AID 879; active = well fitted curve in the direction sought with a large enough effect; an effect the other way counts as inactive or inconclusive;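 note: 0% = labeled peptide with Gαi1 and full inhibition = labeled peptide alone without protein; negative values mean loss of peptide binding seen as reduced polarization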)
Sequence of Guanine nucleotide-binding protein G(i) subunit alpha-1 (Homo sapiens) (P63096 whole entry, looked up): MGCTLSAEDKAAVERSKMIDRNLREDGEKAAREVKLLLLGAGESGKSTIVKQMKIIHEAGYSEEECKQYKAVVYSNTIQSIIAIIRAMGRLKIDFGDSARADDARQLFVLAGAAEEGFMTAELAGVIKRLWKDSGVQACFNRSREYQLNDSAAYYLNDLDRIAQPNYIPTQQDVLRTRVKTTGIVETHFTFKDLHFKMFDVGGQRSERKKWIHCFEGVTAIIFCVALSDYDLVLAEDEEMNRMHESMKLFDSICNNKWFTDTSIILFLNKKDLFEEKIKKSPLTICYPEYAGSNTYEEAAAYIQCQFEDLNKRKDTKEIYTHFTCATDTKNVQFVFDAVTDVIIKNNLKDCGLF
Summary of the method: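 Fluorescence polarization assay: 50 nM Gαi1 with 10 nM FITC-labeled RGS12 GoLoco peptide in 10 mM Tris pH 7.5, 150 mM NaCl, 0.1 mM GDP, 0.05% NP40, 10 min at room temperature with compound.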

[18] = molecular target: Cytochrome P450 2D6 (Homo sapiens) (UniProt P10635); test: qHTS Assay for Inhibitors and Substrates of Cytochrome P450 2D6 (AID 891; active = well fitted curve in the direction sought with a large enough effect; an effect the other way counts as inactive or inconclusive; note: potency is the fitted concentration of half-maximal effect; nearly all actives have a fitted effect of over 60% in size)
Summary of the method: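 Human CYP2D6 (5 nM) with 30 uM Luciferin-ME EGE (at Km) in 100 mM KPO4, compound preincubated 10 min, then NADPH regeneration system for 60 min at room temperature. Luciferin read by luminescence; normalized to 1.43 uM quinidine.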

[19] = molecular target: Muscarinic acetylcholine receptor M1 (Rattus norvegicus) (UniProt P08482); test: qHTS Assay for Antagonists of Acetylcholine Muscarinic M1 Receptor: Measurement of IP-One Response (AID 944; active = well fitted curve in the direction sought with a large enough effect; an effect the other way counts as inactive or inconclusive; note: nearly all actives have a fitted effect of over 75% in size)
Summary of the method: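 CHO cells stably expressing rat M1, pretreated 10 min with compound, then stimulated 30 min with carbachol at EC80 (200 nM) in LiCl-containing buffer pH 7.4; IP1 accumulation read by HTRF competition (665/620 nm).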

CC(C)n1cc2c3c(cccc31)[C@@H]1C[C@H](C(=O)O[C@@H](C)[C@H](C)O)CN(C)[C@H]1C2
inactive: activity change, negative = inhibition [1] 1.23% [at 38 µM] | activity change, negative = inhibition [2] -4.79% [at 38 µM] | Potency [3] > 46 µM | Potency [4] > 46 µM | outcome [5] | Potency [6] | Potency [7] | Potency [8] | outcome [9] | outcome [10] | outcome [11] | outcome [12] | outcome [13]

CCOc1ccccc1-n1c(O)c(C=Nc2c(C)n(C)n(-c3ccccc3)c2=O)c(=O)[nH]c1=O
inactive: activity change, negative = inhibition [1] -0.373% | outcome [14] | Potency [3] > 20.6 µM

C[C@H]1CCC/C=C/C2C[C@H](O)CC2[C@H](O)/C=C/C(=O)O1 (stereo partly specified)
inactive: activity change, negative = inhibition [1] 5.62% | outcome [14] | Potency [3] > 20.6 µM

O=C1CC[C@]2(O)[C@H]3Cc4ccc(O)c5c4[C@@]2(CCN3CC2CC2)[C@@H]1O5
inactive: activity change, negative = inhibition [1] 3.41% | activity change, negative = inhibition [2] 9.93% | outcome [14] | outcome [5] | outcome [15] | Potency [16]

Cc1c(N=Cc2c(O)n(Cc3ccco3)c(=O)[nH]c2=O)c(=O)n(-c2ccccc2)n1C
inactive: activity change, negative = inhibition [1] -3.26% | outcome [14] | Potency [3] > 20.6 µM

CCN(CC)CCCNC(=O)c1c(O)c2ccccc2n(Cc2ccccc2)c1=O
inactive: activity change, negative = inhibition [1] 27.1% | outcome [14] | Potency [3] > 20.6 µM

CCOC(=O)c1cc(C)n(CCc2cnc[nH]2)c1C
inactive: activity change, negative = inhibition [1] 3.65% | outcome [14] | Potency [3] > 20.6 µM

O=C(COc1ccc2ccccc2c1)N1CCN(C2CCN(Cc3ccccc3)CC2)CC1
inactive: activity change, negative = inhibition [1] 9.29% | outcome [14] | Potency [3] > 20.6 µM

CCCCOCCCn1c(N)c(C(=O)OCCOC)c2nc3ccccc3nc21
inactive: activity change, negative = inhibition [1] -2.11% | outcome [14] | Potency [3] > 20.6 µM

COc1ccc2c(c1)[C@]13CCCC[C@@H]1[C@H](C2)N(C)CC3
active: Potency [18] 2.51 µM
inactive: activity change, negative = inhibition [1] 12% [at 38 µM] | activity change, negative = inhibition [2] -11.7% [at 38 µM] | outcome [14] | Potency [3] > 46 µM | Potency [4] > 46 µM | outcome [15] | Potency [17] | Potency [8] | outcome [9] | outcome [10] | outcome [11] | outcome [12] | outcome [13]

CCOC(=O)[C@@]1(C#N)[C@@H]2C=CC(C(N)=O)=CN2[C@@H](C(N)=O)[C@@H]1c1cccc(Cl)c1
inactive: activity change, negative = inhibition [1] -3.06% | outcome [14] | Potency [3] > 20.6 µM

C=CCN1CC[C@@]23CCCC[C@@H]2[C@@H]1Cc1ccc(O)cc13
inactive: activity change, negative = inhibition [1] -10.4% [at 38 µM] | activity change, negative = inhibition [2] -24.3% [at 38 µM] | Potency [3] > 46 µM | Potency [4] > 46 µM | outcome [5] | outcome [15] | Potency [17] | Potency [19] | Potency [8] | outcome [9] | outcome [10] | outcome [11] | outcome [12] | outcome [13]
